What follows are compounds tested on TDF (assay: H1.0 immunofluorescence intensity relative to DMSO (% of DMSO); higher = stronger H1.0 induction, active = 120 or more). Conditions: concentration: 10 µM; 24 h.
Method in brief: (§1)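 HCC1569 and TDF cells were seeded at 800 per well in 384-well plates in RPMI with 10% FBS and treated with compounds at 10 µM for 24 h at 37 °C, in triplicate. After fixation in 3.7% formaldehyde, cells were stained with a rabbit anti-H1.0 antibody, an AlexaFluor 647 secondary and DAPI, and six fields per well were imaged at ×10. H1.0 nuclear intensity or cell number is given as percent of the plate control, using the median of replicates, with HCC1569 values smoothed for positional effects.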
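Further: TDF is a line of transformed human dermal fibroblasts of mesenchymal origin.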

H1.0 immunofluorescence intensity, inactive:
O=C(O)CCCC=CCC1C(O)CC(F)C1C=CC(O)C1Cc2ccccc2C1 (stereo not drawn) 91.9, CCCCN1CCCCC1C(=O)Nc1c(C)cccc1C (stereo not drawn) [Bupivacaine] 101, NC(N)=Nc1nc(CSCCC(N)=NS(N)(=O)=O)cs1 91.1, Cc1oncc1C(=O)Nc1ccc(C(F)(F)F)cc1 [Leflunomide] 97.1, CCn1cc(C(=O)O)c(=O)c2ccc(C)nc21 [Nalidixic acid] 91.1

Each compound was assayed on HCC1569 (assay: H1.0 immunofluorescence intensity relative to DMSO (% of DMSO); higher = stronger H1.0 induction, active = 140 or more). Conditions: concentration: 10 µM; 24 h.
Method in brief: as §1

H1.0 immunofluorescence intensity, inactive:
CC1OC(n2cc(F)c(=O)[nH]c2=O)C(O)C1O (stereo not drawn) [Doxifluridine] 101, CC1=NN(c2ccccc2)C(=O)C1 97.6, CCCCCCCCOC(=O)C=Cc1ccc(O)c(O)c1 [n-Octyl caffeate] 120, Cl.O=C(OCCN1CCOCC1)C1(c2ccccc2)CCCCC1 94, CON(C)C(=O)[C@H](O)[C@H](Cc1ccccc1)NC(=O)c1cc2cc(Cl)ccc2[nH]1 103, O=C(C=Cc1ccc(O)c(O)c1)c1ccc(OC2OC(CO)C(O)C(O)C2O)c(O)c1O (stereo not drawn) [Marein] 91.5, CCCCC(C)(C)C(O)C=CC1C(O)CC(=O)C1CC=CCCCC(=O)O (stereo not drawn) [16,16-Dimethyl-prostaglandin E2] 109, CC(=O)Oc1ccccc1C(=O)Nc1ncc([N+](=O)[O-])s1 [2-{[(5-nitro-1,3-thiazol-2-yl)amino]carbonyl}phenyl acetate] 103
